Source: PubChem (National Center for Advancing Translational Sciences (NCATS))
L3MBTL1 block: blocks human L3MBTL1 | AID 485360 | Potency, µM (doses to about 57.1 µM), without a hit: top-dose activity, negative = inhibition, usual class: inhibitors | Q9Y468 | 0.66% of 230,000 active | AlphaScreen L3MBTL1–H3K9me1 peptide binding; further: on the % scale 0 is the no-effect control and ±100 the full control effect; nearly all actives have a fitted effect of over 60% in size
Target sequence (Q9Y468 whole entry, looked up): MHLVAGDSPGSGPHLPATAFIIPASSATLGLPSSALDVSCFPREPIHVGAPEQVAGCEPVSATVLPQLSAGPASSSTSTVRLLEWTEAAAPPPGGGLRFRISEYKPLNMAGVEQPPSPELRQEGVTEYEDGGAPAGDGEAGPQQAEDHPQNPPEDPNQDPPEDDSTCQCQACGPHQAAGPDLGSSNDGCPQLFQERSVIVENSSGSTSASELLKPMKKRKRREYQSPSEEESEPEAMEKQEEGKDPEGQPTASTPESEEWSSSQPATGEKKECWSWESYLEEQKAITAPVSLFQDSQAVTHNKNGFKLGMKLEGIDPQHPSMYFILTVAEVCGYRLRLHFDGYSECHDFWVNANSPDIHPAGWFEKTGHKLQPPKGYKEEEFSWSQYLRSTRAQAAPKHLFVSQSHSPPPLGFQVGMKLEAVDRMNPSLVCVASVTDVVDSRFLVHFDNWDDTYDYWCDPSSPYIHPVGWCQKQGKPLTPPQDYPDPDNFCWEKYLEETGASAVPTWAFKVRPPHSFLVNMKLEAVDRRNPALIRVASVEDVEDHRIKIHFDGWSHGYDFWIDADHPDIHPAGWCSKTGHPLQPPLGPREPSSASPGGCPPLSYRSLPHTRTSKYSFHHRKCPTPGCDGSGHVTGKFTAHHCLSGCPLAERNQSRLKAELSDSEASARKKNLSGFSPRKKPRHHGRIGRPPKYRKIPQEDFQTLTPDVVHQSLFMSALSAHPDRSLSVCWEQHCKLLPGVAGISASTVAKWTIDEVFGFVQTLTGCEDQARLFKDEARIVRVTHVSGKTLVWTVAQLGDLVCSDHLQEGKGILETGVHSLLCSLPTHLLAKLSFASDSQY
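Displacement of a biotinylated histone H3(1-15) peptide monomethylated at Lys9 (75 nM) from L3MBTL1 (50 nM) was measured by AlphaScreen after a 30 min room-temperature compound incubation; cefsulodin titration served as intraplate control.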
G9a inh: G9a (human) methyltransferase inhibition; Q96KQ7; G9a H3K9 monomethylation, AlphaScreen, 2 h; Potency, µM (titrated, usually from 102 µM), inactives show at the highest dose activity, negative = inhibition, actives largely listed as inhibitors; 8.8% of 350,000 active; AID 504332; further: on the % scale 0 is the no-effect control and ±100 the full control effect; nearly all actives have a fitted effect of over 75% in size
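Signal arises when biotinylated H3K9 peptide, once monomethylated, bridges streptavidin donor and antibody-captured acceptor beads. Enzyme at 20 nM was preincubated 15 min with test compounds; peptide 500 nM and SAM 20 uM then reacted for 2 h.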
Sfp inh: Sfp phosphopantetheinyl transferase inhibition; Q9F4F7; Biochemical Sfp PPTase activity, qHTS; Potency, µM, for the others: largest response in the series, negative = inhibition, usual class: inhibitors; 3.5% of 310,000 active;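 further: the enzyme is Sfp with the accession as filed and its product quenches rhodamine fluorescence; 0% = enzyme reaction without inhibitor and -100% = no enzyme wells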
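Step 1, compound plus 15 nM Sfp-PPTase, 15 min, room temperature. Step 2, add rhodamine-CoA (5 uM) and BHQ-2-YbbR (12.5 uM). Step 3, read 525/598 nm fluorescence at 0 and 30 min.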
JMJD2A Tudor inh: JMJD2A Tudor domain (human) inhibition; O75164; AlphaScreen JMJD2A-Tudor / H3K4me3 peptide binding; Potency, µM (doses to about 114 µM), inactives show top-dose activity change, negative = inhibition, usual class: inhibitors; 4.4% of 390,000 active; AID 504339; further: on the % scale 0 is the no-effect control and ±100 the full control effect; nearly all actives have a fitted effect of over 50% in size
BAZ2B block: BAZ2B (human) inhibition | AlphaScreen BAZ2B-H3K14Ac peptide displacement | AID 504333 | 4.4% of 360,000 active | Potency, µM (top dose mostly 114 µM), inactives show at the highest dose activity change, negative = inhibition, usual class: inhibitors; further: on the % scale 0 is the no-effect control and ±100 the full control effect; nearly all actives have a fitted effect of over 60% in size
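Protein-peptide AlphaScreen: BAZ2B 50 nM, b-H3K14Ac 50 nM, 1x PBS pH 7.4 + 0.01% Tween-20. Preincubation 30 min RT; cpd 30 min RT (top 110 uM); beads 20 min RT, light-protected.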
HP1b binding inh: inhibitors of HP1-beta chromodomain binding to methylated histone tails; P83916; AlphaScreen HP1-beta / biotin-H3K9me3 peptide binding; Potency, µM (titrated, usually from 114 µM), for the others: at the top dose activity change, negative = inhibition, hits mostly inhibitors; 0.56% of 390,000 active; AID 540317; further: nearly all actives have a fitted effect of over 70% in size
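Compound inhibition of the preformed complex between 50 nM HP1-beta and 50 nM biotinylated H3K9me3 peptide was read by AlphaScreen. Buffer was PBS pH 7.4 with 0.01% Tween-20. Incubations ran 30 min at room temperature, with 10 ug/mL donor/acceptor beads.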
* = called active by the depositor; u = inconclusive; x = no result shown; ! = not confirmed by another sample; [ ] = another dose, or the depositor's remark. A selection: hits, their analogues and other compounds. The true share with any hit is near 12%. The call rests on the fitted dose curve; in most records, active means well fitted curve in the direction sought with a large enough effect; inconclusive means small, poorly fitted or top-dose-only effect, or another doubt; inactive means no such curve, though single readings can be large; an effect the other way counts as inactive or inconclusive. Potency means the concentration at half of the fitted maximal effect.

SMILES	L3MBTL1 block	G9a inh	Sfp inh	JMJD2A Tudor inh	BAZ2B block	HP1b binding inh
O=C(O)c1nc(-c2ccccc2)n(-c2ccccc2)n1	-4.8%	u	7.7%	-13.2%	0.0%	28.9%
O=C(NCc1n[nH]c(=S)n1Cc1ccccc1)c1ccccc1	5.4%	35.3%	-13.0%	u	-12.1%	7.6%
CC(C(=O)O)N(c1ccccc1Cl)S(C)(=O)=O (stereo unspecified)	7.2%	7.9%[2.33 µM]	x	-16.9%	7.5%	59.4%
Cc1ccc(S(=O)(=O)N/N=C/c2ccc3nccnc3c2)cc1	1.8%	3.16µM*	3.1%	-17.6%[11.4 µM]	-16.9%	50.5%
COCCn1c(C)c(C)c2c(NCCc3ccccc3)ncnc21	x	28.2µM*	u	17.8µM*	28.2µM*	u
CCOc1cc2[nH]c(=S)n(CC3CCCN3CC)c(=O)c2cc1OCC (stereo unspecified)	-3.4%[11.4 µM]	u	8.3%	u	-9.9%	10.2%
CCN(C(=O)COC(=O)c1[nH]c(=O)[nH]c(=O)c1N)c1ccccc1	-6.3%	-30.3%	24.4%	-16.1%	-2.5%	15.3%
Cc1ccc(/C=N/N(C)C2=NS(=O)(=O)c3ccccc32)o1	-12.1%	39.8µM*	u	x	22.3%	x
COC(=O)CCN(C(C)=O)c1ccc(N)cc1	x	-2.5%[12.7 µM]	16.2%	50.1µM*	0.1%	-4.2%
Cn1c(=O)c([N+](=O)[O-])c(-n2ccnc2)c2ccccc21	-29.2%	u	56.2µM*	-20.1%	-14.0%	6.9%
Cc1ccc(NC(=O)COC(=O)C2CC(=O)N(Cc3ccccc3)C2)cc1S(=O)(=O)N(C)C (stereo unspecified)	2.0%	39.8µM*	12.4%	-4.4%[57.1 µM]	-16.8%	30.6%
COc1ccc2cc(CNc3ccc(C)cc3)c(=O)n(CC(=O)Nc3ccc(C)cc3Cl)c2c1	x	5.7%[59 µM]	x	-1.0%	-19.0%	40.6%
CSCc1cccc(C(=O)OC(C)C(=O)Nc2c(C)n(C)n(-c3ccccc3)c2=O)c1 (stereo unspecified)	28.1%	8.91µM*	x	5.2%	7.1%	38.9%
Cc1ccc(OCCN2CCNCC2)c([N+](=O)[O-])c1	-1.3%	8.91µM*	-29.4%	39.8µM*	56.2µM*	-7.2%
C#CCOCCOCCOCCNc1nc(N2CCN(C(=O)[C@H](CCCCN)n3cc([C@@H](N)CO)nn3)CC2)nc(N2CCN(C(=O)[C@H](CCCCN)n3cc([C@@H](N)CC(C)C)nn3)CC2)n1	0.9%	x	x	56.2µM*	x	21.9%
COc1ccc2c(c1)O[C@@H](c1cccc(C(F)(F)F)c1)[C@H](OC(=O)NS(=O)(=O)c1ccc(F)cc1)C2=O	x	x	10.3%	x	x	x
Cc1cccc(S(=O)(=O)NC2CCN(C#N)C2)c1 (stereo unspecified)	x	x	x	-4.1%	x	x
O=C(O)c1cccnc1Sc1ccc(Br)cc1	x	u	16.0%	14.9%	3.8%	16.9%
Cc1cc(N2CCCC2)ccc1NC(=O)COc1cccc(C(F)(F)F)c1	x	x	-12.8%	-27.6%	-26.4%	22.8%
Cc1ccc(C(=O)O)cc1NC(=S)NC(=O)c1ccc([N+](=O)[O-])cc1Cl	-7.0%	u	u	u	-23.7%	-5.3%
COc1ccc2[nH]c(C)c(CCNC(=S)Nc3cc(C)cc(C)c3)c2c1	-20.5%	14.8%	15.7%	50.1µM*	28.2µM*	u
CSCCC1(C(=O)O)NC(c2ccccc2O)C2C(=O)N(C(C)C)C(=O)C21 (stereo unspecified)	x	-7.4%	79.4µM*	u	u	18.3%
COc1ccc(-n2c(=S)[nH]c3sc4c(c3c2=O)CCN(C)C4)cc1	x	14.1µM*	u	x	-25.2%	x
Cc1oc(C)c2c(=O)cc(-c3ccc4c(c3)OCO4)cc(OC(=O)c3ccccc3Br)c12	x	12.6µM*	x	u	u	-16.2%
Cc1ccc(CNC(=O)C2CC(c3cc(C(F)(F)F)cc(C(F)(F)F)c3)=NO2)o1 (stereo unspecified)	x	2.7%[12.7 µM]	56.2µM*	-33.3%	-4.0%	15.0%
SMILES	L3MBTL1 block	G9a inh	Sfp inh	JMJD2A Tudor inh	BAZ2B block	HP1b binding inh
O=C(N/N=C/c1ccncc1)c1cccc(N/N=C/c2ccncc2)c1	-8.6%	u	13.8%	u	-21.0%	-5.9%
COc1cccc(CN2CCNC(=O)C2CC(=O)NCCc2nc(C)c(C)s2)c1OC (stereo unspecified)	15.3%	5.9%[12.7 µM]	44.7µM*	-11.4%	-11.6%	48.0%
Cc1ccc(NC(=O)CN(C)CC(=O)Nc2ccc(N3CCOCC3)cc2)c([N+](=O)[O-])c1	27.6%	u	-2.9%	-18.5%	-5.5%	-14.8%
O=S(=O)(c1cccnc1)N1CCN(c2nc(-c3cccs3)nc3ccccc23)CC1	x	x	x	-22.7%	x	17.2%
COCCn1cnnc1SCC(=O)Nc1sccc1C(N)=O	-6.5%	-19.6%	0.4%	-8.9%	-29.5%	27.4%
COc1cc(C(=S)N2CCOCC2)cc(OC)c1OS(=O)(=O)c1ccc(C)cc1	-3.8%	28.2µM*	56.2µM*	-30.3%	u	-10.7%
O=c1[nH]ccc2c(S(=O)(=O)N3CCCNCC3)cccc12	x	0.6%[59 µM]	6.5%	x	x	x
NC(Cc1ccc(Cl)cc1)C(=O)O (stereo unspecified)	x	9.47µM*!	2.1%	x	x	x
O=C(Cn1nc(-c2ccco2)ccc1=O)Nc1ccc(Br)cc1	x	25.1µM*	50.1µM*	-27.2%	u	u
CCC(C(=O)Nc1ccc(C(=O)Nc2ccccc2C(=O)O)cc1)c1ccccc1 (stereo unspecified)	x	-47.9%	4.6%	-15.1%	-21.0%	16.1%
O=c1[nH]c2cnn(-c3ccccc3)c2c(=O)n1O	x	x	x	56.2µM*	x	14.1%
CN(C)/C=N/C(=S)Nc1ccccc1Cl	-19.5%	u	50.1µM*	-10.4%	13.0%	16.2%
Cc1ccc(C)c(NC(=O)/C(C#N)=C/c2ccc(C(C)C)cc2)c1	x	-14.3%[59 µM]	x	-9.0%	-16.3%	19.4%
Cc1ccc(N=Nc2cc(C)ccc2O)c(C)c1	x	7.94µM*	4.7%	44.7µM*	5.62µM*	u
Cc1ccc(C2C(C#N)=C(N)N(c3ncn[nH]3)C3=C2C(=O)CC(C)(C)C3)cc1 (stereo unspecified)	x	u	-3.9%	-8.7%	-23.5%	23.0%
Cc1ccc(-n2c(CCc3ccccc3)nnc2SCC(=O)NCc2ccccc2)cc1C	x	-0.7%	-3.2%	-27.0%	-17.9%	12.3%
